Compound activity: PubChem BioAssay, Broad Institute
This excerpt belongs to a sample that is enriched for hits.
DUX4 inh – inhibitors of DUX4-driven ZSCAN4 reporter expression, primary screen, 293T cells, Gaussia and Italica luciferase; activity change, negative = inhibition, % (no concentration beside the values); 293T-iDUX4 ZSCAN4-Gaussia luciferase reporter, 24 h; hits give low values; AID 1224904, 2016; 37,000 compounds, 0.8% hits;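 active = mean inhibition of at least 10% in the main channel, exceeding the control channel by a set limit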;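 note: 0% = median of neutral control wells and -100% = median of positive control wells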
An asterisk follows results filed as active; ! = not confirmed by another sample.

SMILES	DUX4 inh
N#Cc1cccc(-c2ccc(C3[C@H]4CNC[C@@H]3N4Cc3cccc(-c4ccncc4)c3)cc2)c1 (stereo partly specified)	-5
COc1ccc2c3c([nH]c2c1)[C@@H](CO)N(C(=O)c1ccc(F)cc1)CC31CCN(C)CC1	3
Cc1ccccc1-c1ccc(C2[C@@H]3CN(S(=O)(=O)c4ccccc4)C[C@H]2N3)cc1 (stereo partly specified)	-50*!
CC(=O)N1CC[C@@H]2[C@H]1c1cc(-c3cccc(F)c3)ccc1N[C@@H]2CO	22
COc1cccc(CN2CCCCN3[C@H](CO)[C@@H](c4ccc(-c5cccnc5)cc4)[C@H]3C2)c1	5
CC(C)[C@H]1CCc2cnnn2COC[C@H](c2ccccc2)NC1=O	1
CC(C)CC#Cc1ccc([C@H]2[C@@H](CO)N3CCCCN(S(=O)(=O)Cc4ccccc4)C[C@H]23)cc1	-14*
C[C@@H]1CN([C@@H](C)CO)C(=O)c2ccccc2-c2ccccc2CO[C@@H]1CN(C)Cc1cccc(F)c1	12
OC[C@H]1[C@H](c2ccc(C#CC3(O)CCCC3)cc2)[C@@H]2CN(Cc3ccncc3)CCCCN12	15
COC(=O)C[C@H]1CC[C@H]2[C@@H](COc3ccc(NC(=O)CN(C)C)cc3C(=O)N2C)O1	-2
C[C@@H]1CN([C@@H](C)CO)C(=O)c2c(c3ccccc3n2C)-c2ccccc2CO[C@@H]1CN(C)Cc1ccc(O)cc1	-9
COCC(=O)Nc1ccc2c(c1)C(=O)N(C)[C@@H]1CC[C@@H](CC(=O)NCc3ccc(OC)cc3)O[C@@H]1CO2	4
C[C@H]1CC=CC[C@@H](c2ccccc2)NC(=O)[C@H](Cc2ccccc2)N(C)C(=O)c2ccccc2O1 (mixture of isomers)	-2
COc1ccc(C#Cc2ccc3c(c2)[C@H]2[C@H](CCN2C(=O)c2cccc(F)c2)[C@@H](CO)N3)cc1	11
COCC(=O)Nc1ccc2c(c1)OC[C@H](C)N(CCC(F)(F)F)C[C@H](C)[C@@H](OC)CN(C)C2=O	10
Cc1cccc(-c2ccc([C@@H]3[C@H](CO)N4C(=O)CN(C(=O)c5cnccn5)C[C@@H]34)cc2)c1	9
CN(C)C(=O)c1cccc(-c2ccc(C3[C@@H]4CN(C(=O)Nc5ccccc5F)C[C@H]3N4)cc2)c1 (stereo partly specified)	3
CO[C@@H]1CN(C)C(=O)c2ccc(NS(C)(=O)=O)cc2OC[C@@H](C)NC[C@H]1C	3
Cc1ccccc1-c1ccc([C@@H]2[C@@H](CO)N3CCCCN(C(=O)Nc4cccc(F)c4)C[C@@H]23)cc1	-27*
CCS(=O)(=O)N1CCCCN2[C@H](CO)[C@H](c3ccc(-c4ccccc4C)cc3)[C@H]2C1	-5
O=S(=O)(c1ccccc1)N1CCCCN2[C@H](C1)[C@H](c1ccc(C#Cc3cccnc3)cc1)[C@@H]2CO	-45*
O=C(C[C@H]1C[C@H]2c3cc(NC(=O)Cc4ccncc4)ccc3O[C@H]2[C@@H](CO)O1)NCCc1ccccc1	-8
O=C(C1CC1)N1CCCCN2[C@H](CO)[C@H](c3ccc(C#CC4CCCC4)cc3)[C@H]2C1	-1
O=S(=O)(c1ccc(F)cc1)N1CCCCN2[C@H](CO)[C@H](c3ccc(C4=CCCCC4)cc3)[C@@H]2C1	-42*
CN1CCCCN2[C@H](C1)[C@@H](c1ccc(C#CC3(O)CCCC3)cc1)[C@@H]2CO	-9
SMILES	DUX4 inh
N#Cc1cccc(-c2ccc([C@@H]3[C@@H](CO)N4CCCCN(Cc5ccccc5F)C[C@H]34)cc2)c1	-33*
O=C(C[C@H]1CC[C@@H]2[C@H](COC[C@H](O)CN2C(=O)Nc2ccc(Cl)c(Cl)c2)O1)NCc1ccccc1	-8
O=C(C1CC1)N1CCCCN2[C@H](C1)[C@H](c1ccc(-c3cccc(F)c3)cc1)[C@@H]2CO	1
O=S(=O)(c1ccccc1)N1CCCCN2[C@H](CO)[C@H](c3ccc(C#CC4CCCC4)cc3)[C@H]2C1	-19*
COC(=O)C[C@@H]1CC[C@@H]2[C@H](COC[C@@H](O)CN2S(=O)(=O)c2ccc(F)cc2)O1	4
COc1cccc(CN2[C@@H]3CNC[C@H]2[C@H]3c2ccc(-c3ccccc3OC)cc2)c1	8
CCCN1[C@@H]2Cn3c(ccc(/C=C/c4ccccc4)c3=O)[C@H]1[C@@H](C(=O)NCc1ccccn1)[C@@H]2CO	-1
COc1cccc(S(=O)(=O)N2CCCCN3[C@@H](CO)[C@@H](c4ccc(C#CC5CC5)cc4)[C@@H]3C2)c1	6
COc1ccccc1C#Cc1ccc2c(c1)[C@@H]1[C@@H](CCN1C(=O)c1ccc(F)cc1)[C@@H](CO)N2	0
O=S(=O)(c1ccc(F)cc1)N1CC[C@@H]2[C@@H](CO)Nc3ccc(Br)cc3[C@@H]21	0
CC(C)[C@H]1COCc2cn(nn2)CC[C@@H](Cc2ccc(Cl)cc2)C(=O)N1	-1
C[C@H](NC(=O)C[C@@H]1C[C@H]2c3cc(NC(=O)Nc4ccc(C(F)(F)F)cc4)ccc3O[C@H]2[C@H](CO)O1)c1ccccc1	-14*
CCCNC(=O)N1CC2(C1)[C@H](c1ccccc1)[C@@H](CO)N2Cc1ccccn1	0
CNC(=O)C[C@H]1CC[C@@H]2[C@@H](COc3ccc(NC(=O)c4cscn4)cc3C(=O)N2C)O1	1
CN1CCCCN2[C@H](C1)[C@@H](c1ccc(C#Cc3ccccc3F)cc1)[C@@H]2CO	-10
OC[C@@H]1[C@@H](c2ccc(C#Cc3cccnc3)cc2)[C@H]2CN(Cc3ccccc3F)CCCCN12	-45*
C[C@H](CO)N1C[C@H](C)[C@H](CN(C)S(=O)(=O)CC(F)(F)F)OCc2ccccc2-c2c(n(C)c3ccccc23)C1=O	-33*
OC[C@H]1[C@H](c2ccc(C#Cc3ccccc3F)cc2)[C@@H]2CN(Cc3cncnc3)CCCCN12	1
CCC(=O)Nc1ccc2c(c1)C(=O)N(C)C[C@@H](OC)[C@@H](C)CN(CC1CCOCC1)[C@@H](C)CO2	-2
COc1ccc2c3c(n(C)c2c1)[C@H](CO)NCC31CN(Cc2ccccc2Cl)C1	4
COc1ccc2c3c([nH]c2c1)[C@H](CO)N(Cc1ccccc1F)CC31CN(C)C1	-6
CC(=O)N1CCCCN2[C@H](C1)[C@H](c1ccc(C#Cc3ccccc3F)cc1)[C@@H]2CO	-7
O=C(C1CC1)N1CC2(C1)[C@@H](c1ccccc1)[C@@H](CO)N2Cc1ccccc1F	-2
O=S(=O)(c1ccccc1)N1CCCCN2[C@H](CO)[C@H](c3ccc(C#Cc4cccnc4)cc3)[C@@H]2C1	-56*
COc1ccc2c3c(n(C)c2c1)[C@@H](CO)NCC31CCN(S(=O)(=O)c2ccccc2)CC1	4
